Measured values published in PubChem BioAssay (NCATS).
Values without a mark were called inactive. Records with an inconclusive call do not appear. Where a call stands in place of a potency, no number is given. Calls of active or inactive are those of the source. Unless noted, the call rests on the fitted dose curve; in most records, active means well fitted curve in the direction sought with a large enough effect; inconclusive means small, poorly fitted or top-dose-only effect, or another doubt; inactive means no such curve, though single readings can be large; an effect the other way counts as inactive or inconclusive.

How the values were obtained:
[1] = target: Voltage-gated inwardly rectifying potassium channel KCNH2 (Homo sapiens) (UniProt Q12809); assay: qHTS Assay for Small Molecule Inhibitors of the Human hERG Channel Activity (AID 588834); conditions: U2OS BacMam hERG, FluxOR thallium flux fluorescence; series mostly up to 46.1 µM;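 further: lower thallium flux fluorescence means stronger hERG block; nearly all actives have a fitted effect of over 50% in size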; further: potency means the concentration at half of the fitted maximal effect
Chain of Voltage-gated inwardly rectifying potassium channel KCNH2 (Homo sapiens) (Q12809 whole entry, looked up): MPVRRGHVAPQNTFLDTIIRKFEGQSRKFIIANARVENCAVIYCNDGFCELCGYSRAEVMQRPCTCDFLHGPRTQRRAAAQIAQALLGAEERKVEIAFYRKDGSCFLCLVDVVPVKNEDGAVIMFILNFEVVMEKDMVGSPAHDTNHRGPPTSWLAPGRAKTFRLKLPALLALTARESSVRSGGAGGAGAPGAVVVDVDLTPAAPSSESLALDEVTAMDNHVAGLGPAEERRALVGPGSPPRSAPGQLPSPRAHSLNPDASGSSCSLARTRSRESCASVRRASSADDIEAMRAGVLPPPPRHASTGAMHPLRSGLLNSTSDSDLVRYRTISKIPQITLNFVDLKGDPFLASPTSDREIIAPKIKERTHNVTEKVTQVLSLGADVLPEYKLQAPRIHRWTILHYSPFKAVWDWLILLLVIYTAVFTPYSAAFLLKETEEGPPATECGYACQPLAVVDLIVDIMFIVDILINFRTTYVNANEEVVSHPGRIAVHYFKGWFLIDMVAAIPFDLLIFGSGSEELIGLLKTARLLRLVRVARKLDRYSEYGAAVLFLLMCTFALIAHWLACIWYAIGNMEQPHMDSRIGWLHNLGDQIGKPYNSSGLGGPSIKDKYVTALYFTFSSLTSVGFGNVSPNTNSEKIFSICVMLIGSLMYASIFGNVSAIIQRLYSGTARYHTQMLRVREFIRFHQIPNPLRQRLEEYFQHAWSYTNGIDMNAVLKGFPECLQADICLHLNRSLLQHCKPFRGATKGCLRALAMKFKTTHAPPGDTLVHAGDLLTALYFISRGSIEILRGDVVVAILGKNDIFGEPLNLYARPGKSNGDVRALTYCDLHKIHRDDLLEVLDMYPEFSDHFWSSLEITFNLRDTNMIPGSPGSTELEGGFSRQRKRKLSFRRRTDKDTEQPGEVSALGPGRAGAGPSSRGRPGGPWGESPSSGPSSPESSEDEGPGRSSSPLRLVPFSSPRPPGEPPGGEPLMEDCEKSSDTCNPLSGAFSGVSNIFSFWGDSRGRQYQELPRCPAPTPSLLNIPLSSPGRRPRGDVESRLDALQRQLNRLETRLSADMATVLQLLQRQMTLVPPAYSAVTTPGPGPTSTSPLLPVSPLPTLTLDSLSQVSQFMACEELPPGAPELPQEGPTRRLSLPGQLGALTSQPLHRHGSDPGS
Summary of the method: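 Homogeneous FluxOR thallium flux assay using hERG-expressing U2OS cells (BacMam). Compound treatment about 10 minutes preceded stimulation; reduced fluorescence taken as channel block.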

[2] = target: Glutaminase kidney isoform, mitochondrial (Homo sapiens) (UniProt O94925); assay: qHTS for Inhibitors of Glutaminase (GLS): LOPAC Validation (AID 624146); conditions: glutaminase enzyme activity inhibition; series mostly up to 46.1 µM; further: nearly all actives have a fitted effect of over 60% in size; further: potency means the concentration at half of the fitted maximal effect
Chain of Glutaminase kidney isoform, mitochondrial (Homo sapiens) (O94925 whole entry, looked up, canonical isoform): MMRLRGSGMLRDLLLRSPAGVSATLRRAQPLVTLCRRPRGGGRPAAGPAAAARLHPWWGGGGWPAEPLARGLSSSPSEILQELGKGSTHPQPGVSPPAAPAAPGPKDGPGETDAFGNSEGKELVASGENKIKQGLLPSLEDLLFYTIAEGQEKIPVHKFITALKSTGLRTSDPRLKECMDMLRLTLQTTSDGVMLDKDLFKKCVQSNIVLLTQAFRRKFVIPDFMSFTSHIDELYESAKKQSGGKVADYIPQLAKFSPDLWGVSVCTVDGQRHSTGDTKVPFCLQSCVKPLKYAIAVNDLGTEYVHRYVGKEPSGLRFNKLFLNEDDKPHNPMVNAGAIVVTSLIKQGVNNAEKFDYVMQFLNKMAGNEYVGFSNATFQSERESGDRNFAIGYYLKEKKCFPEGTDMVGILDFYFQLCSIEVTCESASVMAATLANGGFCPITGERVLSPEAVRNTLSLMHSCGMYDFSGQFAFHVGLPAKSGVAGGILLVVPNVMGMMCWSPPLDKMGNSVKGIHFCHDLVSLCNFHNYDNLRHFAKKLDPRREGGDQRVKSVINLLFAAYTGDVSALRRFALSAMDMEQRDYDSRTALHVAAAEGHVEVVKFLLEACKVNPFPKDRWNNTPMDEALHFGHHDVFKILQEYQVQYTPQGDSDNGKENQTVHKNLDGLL
Summary of the method: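 hKGA in 45 mM KH2PO4 pH 8.2, 0.02% Tween-20 with pin-transferred compounds; 1 mM L-glutamine (stock) plus glutamate oxidase/HRP/Amplex Red coupling added. Fluorescence read initially and after 30 min at RT.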

[3] = qHTS of Trypanosoma Brucei Inhibitors: LOPAC Validation (AID 624147); conditions: purified enzyme assay, luminescence, 45 min; series mostly up to 57.5 µM
Summary of the method: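 Luminescence from Kinase-Glo Plus, added after a 45-minute room-temperature reaction, served as the end-point read-out. The enzyme and substrate were preincubated with compound before ADP (130 uM final) initiated turnover. Concentration-effect curves came from normalized qHTS data.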

[4] = target: Glucagon-like peptide 1 receptor (Homo sapiens) (UniProt P43220); assay: qHTS of GLP-1 Receptor Agonists: LOPAC Validation (AID 624148); conditions: GLP-1R agonist cell assay; series mostly up to 46.1 µM;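 further: higher luminescence signal means agonism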
Chain of Glucagon-like peptide 1 receptor (Homo sapiens) (P43220 whole entry, looked up): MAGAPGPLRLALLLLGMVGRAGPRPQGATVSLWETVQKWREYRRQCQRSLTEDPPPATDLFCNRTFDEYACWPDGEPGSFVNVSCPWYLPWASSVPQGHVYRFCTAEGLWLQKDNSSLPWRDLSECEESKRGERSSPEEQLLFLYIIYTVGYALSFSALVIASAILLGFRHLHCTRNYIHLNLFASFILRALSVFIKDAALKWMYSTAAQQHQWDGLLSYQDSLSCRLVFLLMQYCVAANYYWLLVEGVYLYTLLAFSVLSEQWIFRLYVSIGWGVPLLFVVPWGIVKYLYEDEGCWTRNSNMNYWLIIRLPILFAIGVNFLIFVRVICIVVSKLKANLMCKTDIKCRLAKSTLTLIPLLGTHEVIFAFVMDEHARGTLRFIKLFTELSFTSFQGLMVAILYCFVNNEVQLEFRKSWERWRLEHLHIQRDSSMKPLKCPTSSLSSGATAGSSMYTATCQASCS
Summary of the method: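 HEK293 cells stably co-expressing GLP-1R and a cAMP-responsive luciferase reporter, plated 12 hours before compound, then incubated 4-6 hr at 37 deg C. Luminescence read 12 min after detection reagent.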

[5] = qHTS of Nrf2 Activators: LOPAC Validation (AID 624149); conditions: Nrf2/ARE reporter cell assay; series mostly up to 46.1 µM
Summary of the method: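 AREc32_Fluc cells, 1000/well, OPTI-MEM + 5% FBS, o/n 37 deg C 5% CO2; compound pin-transfer, 24 hr 37 deg C; Steady-Glo 30 min RT, luminescence read.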

[6] = HTS Assay for Allosteric Antagonists of the Human D2 Dopamine Receptor: Hit Validation in HTRF (AID 624455); conditions: Cells stably expressing D1 dopamine receptor, inhibition mode; series mostly up to 46.1 µM
Summary of the method: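 HTRF read-out; cells stably expressing D1 receptor; hits scored for inhibition of D1-mediated response. Primary screen: calcium flux, force-coupled inducible Hek293 Trex D2 line, antagonism vs EC80 dopamine.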

[7] = qHTS assay for small molecule agonists of the antioxidant response element (ARE) signaling pathway (AID 651741; active means well fitted activation curve with a large enough effect in the signal ratio; the % refers to the signal ratio; further: potency means the concentration at half of the fitted maximal effect); conditions: HepG2 ARE-bla reporter, beta-lactamase FRET ratio, 16 h; series mostly up to 96 µM
Summary of the method: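 HepG2 ARE-bla reporter cells, 2,000/well; 5 h settle at 37 C/5% CO2; compound pin transfer (23 nL, DMSO); 16 h at 37 C; LiveBLAzer B/G FRET substrate, 2 h RT; fluorescence intensity read.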

[8] = qHTS assay for environmental chemicals that activate the Aryl hydrocarbon Receptor (AhR) signaling pathway (AID 651777); conditions: 1A2-DRE human hepatoma cells, luciferase, 24 h; hits give high values; further: nearly all actives have a fitted effect of over 15% in size
Summary of the method: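 Luminescence read-out: One-Glo added for 30 min at RT after 24 hr compound treatment (37 C, 5% CO2) of human hepatoma cells expressing a DRE/CYP1A2 promoter–luciferase reporter; increased signal indicates AhR activation.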

[9] = qHTS assay for small molecule activators of the p53 signaling pathway (AID 651743; active means well fitted activation curve with a large enough effect in the signal ratio, not every such curve was filed as active; the % refers to the signal ratio); conditions: HCT-116 p53RE-bla, beta-lactamase FRET ratio, 16 h; hits give high values
Summary of the method: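 Reporter: beta-lactamase driven by p53 response elements, stably integrated in HCT-116 cells. Cells seeded at 4,000/well, 5 h preincubation, compound (DMSO) 16 h at 37 C; B/G FRET substrate 2 h RT; fluorescence intensity read.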

[10] = qHTS assay for small molecule activators of the nuclear factor-kappa B (NF-kB) signaling pathway (AID 651749; active means well fitted activation curve with a large enough effect in the signal ratio; the % refers to the signal ratio); conditions: NF-kB-bla ME-180 cells, beta-lactamase FRET ratio, 16 h; hits give high values
Summary of the method: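 NF-kB-bla ME-180 cells, 2,000/well; 23 nL compound or DMSO pinned; 16 hr, 37C/5% CO2; beta-lactamase FRET read-out.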

[11] = target: Tumor necrosis factor (Homo sapiens) (UniProt P01375); assay: qHTS assay to identify small molecules that stimulate Tumor Necrosis Factor-alpha (TNF-alpha) secretion (AID 651757; active means well fitted curve in the direction sought with a large enough effect in the signal ratio; the % refers to the signal ratio); conditions: Human cells, HTRF 665/615 ratio; series mostly up to 92.2 µM
Chain of Tumor necrosis factor (Homo sapiens) (P01375 whole entry, looked up): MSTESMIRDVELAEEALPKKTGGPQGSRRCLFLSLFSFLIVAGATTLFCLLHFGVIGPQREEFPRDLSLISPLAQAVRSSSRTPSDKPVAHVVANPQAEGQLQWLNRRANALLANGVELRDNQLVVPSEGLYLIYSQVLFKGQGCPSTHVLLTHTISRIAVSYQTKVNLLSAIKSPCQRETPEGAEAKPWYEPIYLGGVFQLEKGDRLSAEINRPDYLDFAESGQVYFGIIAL
Summary of the method: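 THP-1 cells, 3000/well; compound 17 hrs, 37 C; add cryptate/XL665 anti-TNF-alpha antibody pair; 3 hr RT; TR-FRET (HTRF) read of secreted TNF-alpha. Quantitative HTS format.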

[12] = qHTS assay to identify small molecules that stimulate interleukin-8 (IL-8) secretion (AID 651758; active means well fitted activation curve with a large enough effect in the signal ratio; the % refers to the signal ratio); conditions: HTRF ratio (665/615); series mostly up to 92.2 µM
Summary of the method: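 Compounds are added to THP-1 cells (2000 per well) and left 16 hrs at 37 C. A labeled anti-IL-8 antibody pair is then added, and IL-8 secretion is measured by time-resolved FRET after 1-3 hrs at room temperature.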

[13] = target: Peroxisome proliferator-activated receptor alpha (Homo sapiens) (UniProt Q07869); assay: qHTS assay for small molecule agonists of the peroxisome proliferator-activated receptor alpha (PPARalpha) signaling pathway (AID 651778); conditions: PathHunter PPARalpha complementation, chemiluminescence, 6 h; max response: hits give high values; further: potency means the concentration at half of the fitted maximal effect
Chain of Peroxisome proliferator-activated receptor alpha (Homo sapiens) (Q07869 whole entry, looked up, the tested form may be a part): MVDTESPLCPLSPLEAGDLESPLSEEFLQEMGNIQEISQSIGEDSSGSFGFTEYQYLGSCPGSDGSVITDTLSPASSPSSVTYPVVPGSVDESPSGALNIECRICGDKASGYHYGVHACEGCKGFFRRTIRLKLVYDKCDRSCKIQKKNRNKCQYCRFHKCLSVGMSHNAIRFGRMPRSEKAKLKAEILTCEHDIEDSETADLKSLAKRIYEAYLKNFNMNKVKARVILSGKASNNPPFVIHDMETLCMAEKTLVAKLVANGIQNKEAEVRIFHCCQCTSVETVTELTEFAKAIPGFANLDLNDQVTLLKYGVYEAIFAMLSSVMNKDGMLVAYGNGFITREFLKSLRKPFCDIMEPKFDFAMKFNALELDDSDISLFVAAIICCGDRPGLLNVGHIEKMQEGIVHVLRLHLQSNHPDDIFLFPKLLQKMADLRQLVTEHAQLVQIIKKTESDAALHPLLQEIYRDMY
Summary of the method: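 Enzyme-fragment complementation assay in which ligand-bound PPARalpha translocates and forms an active enzyme that generates chemiluminescence. Cells were plated overnight, exposed to compound for 6 hr at 37 C, and then given detection reagent for 60 min at room temperature.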

CSC(=N)N
Potency [1]: inactive | Potency [2]: inactive | Potency [3]: inactive | Potency [4]: inactive | Potency [5]: inactive | Potency [6]: inactive

C=CCn1c(=O)c2c(nc(-c3ccc(S(=O)(=O)O)cc3)n2C)n(C)c1=O
Potency [1]: inactive | Potency [2]: inactive | Potency [3]: inactive | Potency [4]: inactive | Potency [5]: inactive | Potency [6]: inactive

Nc1ccc2c3c(cccc13)C(=O)NC2=O
Potency [1]: 5.01 µM (active) | Potency [2]: inactive | Potency [3]: inactive | Potency [4]: inactive | Potency [5]: inactive | Potency [6]: inactive

O=C(O)c1cc2cc(F)ccc2[nH]1
Potency [1]: inactive | Potency [2]: inactive | Potency [3]: inactive | Potency [4]: inactive | Potency [5]: inactive | Potency [6]: inactive

C/C(=C\c1ccc(C(=O)O)cc1)c1ccc2c(c1)C(C)(C)CCC2(C)C
Potency [1]: inactive | Potency [2]: inactive | Potency [3]: inactive | Potency [4]: inactive | Potency [5]: inactive | Potency [6]: inactive | Potency [7]: 27.3 µM (active) | activation [8]: 0.324%

C[C@@]1(C2CCCC2)Cc2cc(OCC(=O)O)c(Cl)c(Cl)c2C1=O
Potency [1]: inactive | Potency [2]: inactive | Potency [3]: inactive | Potency [4]: inactive | Potency [5]: inactive | Potency [6]: inactive

NS(=O)(=O)c1cccc2c1c([N+](=O)[O-])cc1nc(O)c(O)nc12
Potency [1]: inactive | Potency [2]: inactive | Potency [3]: inactive | Potency [4]: inactive | Potency [5]: inactive | Potency [6]: inactive

COc1cc(C(O)CO)ccc1O (stereo unspecified)
Potency [1]: inactive | Potency [2]: 4.47 µM (active) | Potency [3]: inactive | Potency [4]: inactive | Potency [5]: inactive | Potency [6]: inactive

CCCCS(=N)(=O)CC[C@H](N)C(=O)O (stereo partly specified)
Potency [1]: inactive | Potency [2]: inactive | Potency [3]: inactive | Potency [4]: inactive | Potency [5]: inactive | Potency [6]: inactive

COC(=O)C(C)(N)Cc1ccc(O)cc1 (stereo unspecified)
Potency [1]: inactive | Potency [2]: inactive | Potency [3]: inactive | Potency [4]: inactive | Potency [5]: inactive | Potency [6]: inactive

Cc1cccc(C(=O)NCN2CCN(c3ccccc3C#N)CC2)c1
Potency [1]: inactive | Potency [2]: inactive | Potency [3]: inactive | Potency [4]: inactive | Potency [5]: inactive | Potency [6]: inactive

CC(=O)NCCc1c[nH]c2ccc(O)cc12
Potency [1]: inactive | Potency [2]: 1 µM (active) | Potency [3]: inactive | Potency [4]: inactive | Potency [5]: inactive | Potency [6]: inactive

CCCn1c(=O)c2c(ncn2C)n(CCC)c1=O
Potency [1]: inactive | Potency [2]: inactive | Potency [3]: inactive | Potency [4]: inactive | Potency [6]: inactive

CC1CCN=C(N)S1 (stereo unspecified)
Potency [1]: inactive | Potency [2]: inactive | Potency [3]: inactive | Potency [4]: inactive | Potency [5]: inactive | Potency [6]: inactive

C=C(C)C1CC=C(C(=O)O)CC1 (stereo unspecified)
Potency [1]: inactive | Potency [2]: inactive | Potency [3]: inactive | Potency [4]: inactive | Potency [5]: inactive | Potency [6]: inactive

Nc1ccc(N2C(=O)c3ccccc3C2=O)c(Cl)c1
Potency [1]: inactive | Potency [2]: inactive | Potency [3]: inactive | Potency [4]: inactive | Potency [5]: inactive | Potency [6]: inactive

c1ccc2c(c1)CC(N1CCN(c3cccc4c3OCCO4)CC1)C2
Potency [1]: 15.8 µM (active) | Potency [2]: inactive | Potency [3]: inactive | Potency [4]: inactive | Potency [5]: inactive | Potency [6]: inactive

CCCCCCCCCC[Si](C)(C)CCC(=O)NC(Cc1ccc(C)cc1)c1ccccc1 (stereo unspecified)
Potency [1]: inactive | Potency [2]: inactive | Potency [3]: inactive | Potency [4]: inactive | Potency [5]: inactive | Potency [6]: inactive

CCCn1c(=O)c2[nH]c(C3CCCC3)nc2n(CCC)c1=O
Potency [1]: inactive | Potency [2]: inactive | Potency [3]: inactive | Potency [4]: inactive | Potency [5]: inactive | Potency [6]: inactive

CC(=O)C(C)=O
Potency [1]: inactive | Potency [2]: inactive | Potency [3]: inactive | Potency [4]: inactive | Potency [5]: inactive | Potency [6]: inactive | activation [9]: -1.05% | activation [10]: -1.05% | outcome [11]: inactive | outcome [12]: inactive | activation [8]: -0.684% | max response [13]: -2.24%

CCCc1c(OCCCOc2ccc(OCC(=O)O)cc2)ccc(C(C)=O)c1O
Potency [1]: inactive | Potency [2]: inactive | Potency [3]: inactive | Potency [4]: inactive | Potency [5]: inactive | Potency [6]: inactive | Potency [7]: 54.5 µM (active) | activation [9]: 16.9% | activation [10]: -3.53% | activation [8]: 0.459% | Potency [13]: 11.2 µM (active)

O=C(O)C1=CC(=C(c2ccc(O)c(C(=O)O)c2)c2ccc(O)c(C(=O)O)c2)C=CC1=O
Potency [1]: inactive | Potency [2]: inactive | Potency [3]: inactive | Potency [4]: inactive | Potency [5]: inactive | Potency [6]: inactive

O=C(O)C1CCCNC1 (stereo unspecified)
Potency [1]: inactive | Potency [2]: inactive | Potency [3]: inactive | Potency [4]: inactive | Potency [5]: inactive | Potency [6]: inactive

N[C@@H](CCCC(=O)O)C(=O)O
Potency [1]: inactive | Potency [2]: inactive | Potency [3]: inactive | Potency [4]: inactive | Potency [5]: inactive | Potency [6]: inactive
